The supplement of paper PMC11417369
The full ranking holds about 25,000 sequences; the median of “ln(normalized median fluorescence intensity)” is about 7.1, and the highest 2% start at about 10. The full list was thinned out, with the highest values kept by preference.

tested on: PfSIP2 AP2 domain 1 (GST-tagged); assay: gcPBM binding intensity (ln(normalized median fluorescence intensity)); higher = stronger DNA binding
Outline: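 Plasmodium falciparum DNA-binding domains carrying a GST tag were expressed in E. coli and applied for 1 h, at about 25 μg on average, to an Agilent 4 × 180k array. The array held primer-extended double-stranded 36-bp intergenic genomic probes together with negative controls, and binding took place in 1× PBS with 1% milk, 0.2 mg/ml BSA, 0.5% salmon testes DNA and 0.03% Triton X-100. An Alexa488 anti-GST antibody detected bound protein, and the array was scanned at 488 nm. Binding intensity is taken as the highest Masliner-normalised natural-log median intensity across replicate spots of either probe orientation.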

Sequence | gcPBM binding intensity (ln)
TTTTTATTTTATAATATATTCCTTTTCCTTTCTTTC [CACACA_negctrl_site245] | 6.64
ATTTCATATGGTCAACGTACTCATGCATCCCTCCTT [XGTACX_site437] | 6.86
CCCTATATAAATAGCTGTACATTTGAACATGTTCAG [XGTACX_site2187] | 6.97
TTTTATTTCTTTGCACCATTTTAAATACAAACAAAT [CACACA_negctrl_site1553] | 10.7
TAAACATAAATATGCACACATATACAGATATTCATA [CACACA_site5471] | 7.04
ATATAAAAATACAGGTGTACATTTTTTCATATTTAT [XGTACX_site6959] | 7.18
TTGCATTAATTTATGTGTACATATAAATTTTTATTT [XGTACX_site3060] | 7.41
CATATATAAATATATACACACATATATATATATATA [CACACA_site1365] | 9.43
ATAATAATAAAGTGAACACACACATATAATATATAT [CACACA_site9378] | 7.19
TTTTTTTTTTTTTCAAGTACATATATATATATATAA [XGTACX_site2098] | 7.58
GTTATAAATGCATATACACACATACGTACATACATA [CACACA_site7655] | 7.4
AAGATAAAATTATGCACACATACGAATAATTTTAAA [CACACA_site1705] | 7.24
TGGGCACCCATATACACACACAAATACAATGATAAA [CACACA_site4762] | 8.64
ATAAATAATATATATACACACATATCTATACATATT [CACACA_site487] | 7.05
AACAATAAAAATAATTGTACAAGTCTAAAAAAAATT [XGTACX_site20] | 6.86
TAGTTAACAAATAATGCACACAAATGGATAAAATTA [CACACA_site9240] | 7.83
TTTTCTCTAAAAAGGTGTACAACTAATAATGCACTG [XGTACX_site6074] | 9.09
CTATAATAACATAACACACACATGTATTTATAGGTG [CACACA_site6298] | 7.05
TATTCAAAAATATAAACAATGAAACAGTATAATATG [CACACA_negctrl_site1482] | 7.09
GAAGTAGATGGAAAAGTGCACTGTAATGGTTATATT | 10.3
TATATATATATAAGTGCACACTGAACCAAGAAAATT [CACACA_site5637] | 9.97
TTTTATATTCCACAAAAAATTATATAATAATAGAAC [CACACA_negctrl_site1741] | 7.26
TTTTGTTTATGTGTGCATTATATTATATTTTTTATT [TGCATGCA_negctrl_site146] | 7.83

Sequence | gcPBM binding intensity (ln)
ATATATATTAAAAATAGTACATATAATAAAAATCAT [XGTACX_site4265] | 7.11
TATCTTCATATATGGTGTACAGATTTTTTTTTTTTT [XGTACX_site5545] | 7.26
GAACAAATTAAATAGGTGCATTAACATGTTCTATTT [GTGCAC_site9729] | 10.4
AACTCATAGGAGTGTGCACACAAAAAATTAAAAAAA [CACACA_site8996] | 9.24
AAACTCAACTTATATACACACAATCTTTTTTTTTTA [CACACA_site29] | 6.8
GCAATTTTTTTTAAGAGTACTAATATATTATAGTGG [XGTACX_site7316] | 7.11
TATATAATCGAGTGCACACACAAAAAAAAAGTGAAC [CACACA_site1483] | 10.8
TTTTCATATTATAGTGCACACAAAAATATATATATG [CACACA_site8929] | 10.8
CATTTTATTCTATATGCATGTTAAAAAATGTGTTGA [TGCATGCA_site128] | 7.12
TATATGGAGAGATATGCACACTGTATGAATGCCCCC [CACACA_site8853] | 9.32
ATTAAGACACATTGCACACGTGCACCCATAGAAAAA [CACACA_site408] | 12.2
TTTATATTAATTGATGTGCACTGAAATATTTGTCCA [GTGCAC_site9655] | 10.2
GTTCATTCATTTTAATGTACAAATTTAACTTTTTCT [XGTACX_site680] | 6.91
TTTGTTCATATTATTGTGCACTTAAACGTAACAAAA [GTGCAC_site9505] | 10.2
CATAATTTAAAAAAGGTGCAAAATGGATAATATATA [GTGCAC_site9657] | 11
TATATATATATGTGCACACATATATAATATGTATAA [CACACA_site715] | 9.37
ATTGTGCACTTATATGCACACATTTTAGTTTTTTTT [CACACA_site2028] | 10.6
ATTTATTTTATATGTTGTACAAACATTTTAAAACAT [XGTACX_site6919] | 6.95
CTATTGTTAAATATAATACACACGTTTTTAAAAATA [CACACA_site2183] | 6.97
AACAAATATATTAACACACAAACATATAAACCAATG [CACACA_site3970] | 7.19
AGTAATAGTTTGTGCACACTCAAGTATATCATATAT [CACACA_site4034] | 9.56
CATTTTTTGCTTTCAACACACATACAATATAAATAA [CACACA_site7858] | 7.27
ATATGCACTCATTGTGCACACGCATATTACGAAAAG [CACACA_site2637] | 11
